# According to PubChem BioAssay (EPA / NIEHS):
# Records with an inconclusive call do not appear. Calls of active or inactive are those of the source. Rule for the calls: active = hit-call score of the fitted dose curve at least 0.9, where 1 is the maximum; inconclusive = response in the unintended direction; inactive = score below 0.9.
# Legend:
# [1] = target: Collagenase 3 (Homo sapiens) (UniProt P45452); assay: NVS_ENZ_hMMP13: NovaScreen (NVS) Enzymatic Assay for human Matrix Metalloproteinase-13 (MMP13) (AID 2283182)
# How it was run: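 Recombinant MMP13 cleaving fluorescent substrate, cell-free, measured 1 h after dosing. Primary duplicate screen at 25 uM; actives tested in concentration-response up to 50 uM; loss of signal relative to DMSO.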
# [2] = target: human Matrix Metalloproteinase-9 (MMP9), MMP9 (gene 4318) (UniProt P14780); assay: NVS_ENZ_hMMP9: NovaScreen (NVS) Enzymatic Assay for human Matrix Metalloproteinase-9 (MMP9) (AID 2283190);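 note: cell-free recombinant MMP9 protease activity read by fluorescent substrate signal; active means inhibition seen as loss of fluorescence signal versus DMSO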
# How it was run: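 Cell-free fluorescence-intensity enzyme activity assay using extracted protein, read 1 h after dosing. Loss of signal versus DMSO baseline indicates inhibition; primary screen in duplicate at 25 uM, actives followed up in concentration series.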
# [3] = target: human Phosphodiesterase 4A1 (PDE4A1), PDE4A (gene 5141) (UniProt P27815); assay: NVS_ENZ_hPDE4A1: NovaScreen (NVS) Enzymatic Assay for human Phosphodiesterase 4A1 (PDE4A1) (AID 2283191)
# How it was run: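 Cell-free recombinant human PDE4A1 with fluorescent substrate; product separated by electrophoretic mobility shift, 1 h. Screened at 25 uM, then up to 50 uM in concentration-response; loss of signal fitted against DMSO.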
# [4] = target: human Phosphodiesterase 5 (PDE5), PDE5A (gene 8654) (UniProt O76074); assay: NVS_ENZ_hPDE5: NovaScreen (NVS) Enzymatic Assay for human Phosphodiesterase 5 (PDE5) (AID 2283194)
# How it was run: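 Recombinant human PDE5 with specific substrate, read 1 h after dosing by fluorescence with electrophoretic mobility-shift separation of substrate and product. Initial single-concentration duplicate screen at 25 uM, actives followed in concentration series; loss of activity versus DMSO.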
# [5] = target: Mitogen-activated protein kinase 3 (Homo sapiens) (UniProt P27361); assay: NVS_ENZ_hMAPK3: NovaScreen (NVS) Enzymatic Assay for human Mitogen-Activated Protein Kinase 3 (MAPK 3) (AID 2283177)
# How it was run: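 Cell-free enzymatic assay with recombinant protein and specific substrate; fluorescence and electrophoretic mobility shift read-out 1 h after dosing. Primary screen duplicate at 25 uM; actives then run in concentration-response up to 50 uM, loss of signal versus DMSO.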
# [6] = target: human MAP Kinase-Activated Protein Kinase 2 (MAPKAPK2), MAPKAPK2 (gene 9261) (UniProt P49137); assay: NVS_ENZ_hMAPKAPK2: NovaScreen (NVS) Enzymatic Assay for human MAP Kinase-Activated Protein Kinase 2 (MAPKAPK2) (AID 2283178)
# How it was run: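 Cell-free recombinant human MAPKAPK2 activity measured by fluorescence with electrophoretic mobility shift separation of substrate and product, 1 hr after dosing. Loss of signal versus DMSO; primary screen at 25 uM, concentration-response up to 50 uM.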
# [7] = target: human Matrix Metalloproteinase-3 (MMP3), MMP3 (gene 4314) (UniProt P08254); assay: NVS_ENZ_hMMP3: NovaScreen (NVS) Enzymatic Assay for human Matrix Metalloproteinase-3 (MMP3) (AID 2283185)
# Experimental: NVS_ENZ_hMMP3 is a biochemical, single-readout assay that uses extracted gene-proteins in a cell-free assay. Measurements were taken 1 hour after chemical dosing in a 96-well plate.NVS_ENZ_hMMP3 is one of one assay component(s) measured or calculated from the NVS_ENZ_hMMP3 assay. It is designed to make measurements of enzyme activity, a form of enzyme reporter, as detected with fluorescence intensity signals by Fluorescence technology.Data from the assay component NVS_ENZ_hMMP3 was analyzed into 1 assay endpoint. This assay endpoint, NVS_ENZ_hMMP3, was analyzed in the positive analysis fitting direction relative to DMSO as the negative control and baseline of activity. […] Furthermore, this assay endpoint can be referred to as a primary readout, because this assay has produced multiple assay endpoints where this one serves a enzymatic activity function. […]
# Binding assays used specific radioligands (tritiated, iodinated) with non-radioactive competitive displacement ligands in agonist or antagonist protocols (as indicated) and various reference compounds and inhibitors to titrate specific binding to receptors and transporters. Most enzyme assays (CYPs, kinases, phosphatases, proteases, HDACs) used recombinant protein and specific substrates (fluorescence mostly, some colorimetric and radioactive) and inhibitors, followed by a biochemical separation of substrate and product. […]
# [8] = target: human Mitogen- and Stress-activated Protein Kinase-1 (Msk1), RPS6KA5 (gene 9252) (UniProt O75582); assay: NVS_ENZ_hMsk1: NovaScreen (NVS) Enzymatic Assay for human Mitogen- and Stress-activated Protein Kinase-1 (Msk1) (AID 2283187)
# How it was run: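 Recombinant kinase with fluorescent substrate; product separated by electrophoretic mobility shift, read 1 h after dosing. Screened in duplicate at 25 uM; hits (e.g. ≥30% inhibition) tested in concentration–response up to 50 uM. DMSO baseline.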
# [9] = target: cAMP-dependent protein kinase catalytic subunit alpha (Homo sapiens) (UniProt P17612); assay: NVS_ENZ_hPKA: NovaScreen (NVS) Enzymatic Assay for human Protein Kinase A (PKA) (AID 2283192)
# How it was run: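 Recombinant human PKA with specific fluorescent substrate, product separated by electrophoretic mobility shift, read 1 h after dosing. Primary screen at 25 uM in duplicate; actives then run in concentration-response up to 50 uM, activity relative to DMSO.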
# [10] = target: human LYN Proto-Oncogene, Src family Tyrosine Kinase (LynA), LYN (gene 4067) (UniProt P07948); assay: NVS_ENZ_hLynA: NovaScreen (NVS) Enzymatic Assay for human LYN Proto-Oncogene, Src family Tyrosine Kinase (LynA) (AID 2283173)
# How it was run: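 Recombinant kinase with fluorescent substrate; product separated from substrate by electrophoretic mobility shift and read 1 h after dosing. Duplicate screen at 25 uM, then concentration-response up to 50 uM; activity scored as signal loss against DMSO.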
# Chain of human Matrix Metalloproteinase-9 (MMP9), MMP9 (gene 4318) (P14780 whole entry, looked up): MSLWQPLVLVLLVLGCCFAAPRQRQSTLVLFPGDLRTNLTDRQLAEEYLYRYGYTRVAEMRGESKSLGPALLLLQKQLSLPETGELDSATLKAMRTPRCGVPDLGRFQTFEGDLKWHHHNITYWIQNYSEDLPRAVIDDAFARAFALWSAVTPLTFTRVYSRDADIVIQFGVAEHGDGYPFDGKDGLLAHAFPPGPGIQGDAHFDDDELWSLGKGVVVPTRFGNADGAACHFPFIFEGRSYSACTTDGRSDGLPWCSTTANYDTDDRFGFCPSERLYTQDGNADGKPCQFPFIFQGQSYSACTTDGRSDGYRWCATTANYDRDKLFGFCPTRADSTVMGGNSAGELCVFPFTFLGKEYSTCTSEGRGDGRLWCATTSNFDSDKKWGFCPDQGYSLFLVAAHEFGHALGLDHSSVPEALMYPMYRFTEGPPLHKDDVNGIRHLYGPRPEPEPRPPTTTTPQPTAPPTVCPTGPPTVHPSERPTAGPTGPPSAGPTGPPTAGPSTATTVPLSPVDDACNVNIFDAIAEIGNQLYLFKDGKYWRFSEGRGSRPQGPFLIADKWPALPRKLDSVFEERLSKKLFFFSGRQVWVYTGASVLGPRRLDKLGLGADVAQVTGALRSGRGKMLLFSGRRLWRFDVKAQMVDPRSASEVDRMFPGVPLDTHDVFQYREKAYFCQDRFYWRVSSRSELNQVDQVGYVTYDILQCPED
# Chain of Mitogen-activated protein kinase 3 (Homo sapiens) (P27361 whole entry, looked up): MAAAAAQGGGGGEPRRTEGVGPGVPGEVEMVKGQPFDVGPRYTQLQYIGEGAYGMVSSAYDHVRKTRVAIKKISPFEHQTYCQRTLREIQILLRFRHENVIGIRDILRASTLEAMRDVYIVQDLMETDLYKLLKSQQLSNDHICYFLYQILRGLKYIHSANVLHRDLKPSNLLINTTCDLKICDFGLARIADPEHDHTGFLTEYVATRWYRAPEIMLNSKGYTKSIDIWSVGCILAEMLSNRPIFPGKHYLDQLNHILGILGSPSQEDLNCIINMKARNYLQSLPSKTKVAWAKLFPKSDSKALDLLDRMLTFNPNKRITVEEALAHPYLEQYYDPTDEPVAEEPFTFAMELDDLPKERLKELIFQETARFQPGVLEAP
# Chain of human Phosphodiesterase 4A1 (PDE4A1), PDE4A (gene 5141) (P27815 whole entry, looked up): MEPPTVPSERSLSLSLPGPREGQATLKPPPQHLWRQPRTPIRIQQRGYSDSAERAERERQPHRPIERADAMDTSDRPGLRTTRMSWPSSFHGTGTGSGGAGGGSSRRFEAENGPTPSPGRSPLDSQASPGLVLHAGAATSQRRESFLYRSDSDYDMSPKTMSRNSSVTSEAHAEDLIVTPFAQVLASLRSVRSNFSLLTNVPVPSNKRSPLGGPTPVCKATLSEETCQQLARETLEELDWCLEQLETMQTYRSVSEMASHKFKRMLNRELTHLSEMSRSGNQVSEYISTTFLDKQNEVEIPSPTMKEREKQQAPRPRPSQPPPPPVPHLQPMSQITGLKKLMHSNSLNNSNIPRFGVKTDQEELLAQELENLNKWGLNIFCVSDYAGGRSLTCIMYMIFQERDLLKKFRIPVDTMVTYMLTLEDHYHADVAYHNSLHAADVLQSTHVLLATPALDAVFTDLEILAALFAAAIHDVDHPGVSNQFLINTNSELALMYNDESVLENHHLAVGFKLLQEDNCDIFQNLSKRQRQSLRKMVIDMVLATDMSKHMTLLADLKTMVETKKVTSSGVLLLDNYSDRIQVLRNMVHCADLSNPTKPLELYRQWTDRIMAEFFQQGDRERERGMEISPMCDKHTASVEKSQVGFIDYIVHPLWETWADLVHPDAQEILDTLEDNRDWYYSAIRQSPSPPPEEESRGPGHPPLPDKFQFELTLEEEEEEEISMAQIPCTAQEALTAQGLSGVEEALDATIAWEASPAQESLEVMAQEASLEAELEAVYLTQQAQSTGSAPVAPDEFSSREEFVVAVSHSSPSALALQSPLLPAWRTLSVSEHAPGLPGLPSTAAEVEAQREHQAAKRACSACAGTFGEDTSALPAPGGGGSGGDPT
# Chain of human Matrix Metalloproteinase-3 (MMP3), MMP3 (gene 4314) (P08254 whole entry, looked up): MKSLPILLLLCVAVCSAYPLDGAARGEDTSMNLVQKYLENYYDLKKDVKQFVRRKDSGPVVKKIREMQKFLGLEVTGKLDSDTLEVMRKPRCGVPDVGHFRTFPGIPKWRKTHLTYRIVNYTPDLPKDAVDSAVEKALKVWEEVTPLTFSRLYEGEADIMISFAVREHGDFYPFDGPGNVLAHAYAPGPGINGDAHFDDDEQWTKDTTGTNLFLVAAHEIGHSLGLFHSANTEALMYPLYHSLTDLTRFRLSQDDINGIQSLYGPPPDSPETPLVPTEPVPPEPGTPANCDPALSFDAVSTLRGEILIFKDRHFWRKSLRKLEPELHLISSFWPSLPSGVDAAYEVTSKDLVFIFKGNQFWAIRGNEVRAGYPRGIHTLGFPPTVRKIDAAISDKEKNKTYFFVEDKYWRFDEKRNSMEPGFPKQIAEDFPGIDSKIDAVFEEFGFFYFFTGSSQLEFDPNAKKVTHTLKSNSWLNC
# Chain of human LYN Proto-Oncogene, Src family Tyrosine Kinase (LynA), LYN (gene 4067) (P07948 whole entry, looked up): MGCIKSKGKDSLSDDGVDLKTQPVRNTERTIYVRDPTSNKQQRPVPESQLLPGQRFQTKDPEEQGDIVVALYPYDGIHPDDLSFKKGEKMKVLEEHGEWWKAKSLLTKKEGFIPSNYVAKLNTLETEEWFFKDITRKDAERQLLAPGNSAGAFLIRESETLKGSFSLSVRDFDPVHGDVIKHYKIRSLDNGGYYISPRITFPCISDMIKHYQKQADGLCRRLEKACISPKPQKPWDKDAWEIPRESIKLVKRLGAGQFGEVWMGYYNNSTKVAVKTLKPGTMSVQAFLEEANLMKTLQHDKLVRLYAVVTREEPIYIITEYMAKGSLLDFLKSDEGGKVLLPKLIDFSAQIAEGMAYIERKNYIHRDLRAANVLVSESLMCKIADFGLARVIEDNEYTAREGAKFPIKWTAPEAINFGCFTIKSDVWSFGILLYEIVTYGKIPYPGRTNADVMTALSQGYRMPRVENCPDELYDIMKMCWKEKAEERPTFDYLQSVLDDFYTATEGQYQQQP
# Chain of human Mitogen- and Stress-activated Protein Kinase-1 (Msk1), RPS6KA5 (gene 9252) (O75582 whole entry, looked up): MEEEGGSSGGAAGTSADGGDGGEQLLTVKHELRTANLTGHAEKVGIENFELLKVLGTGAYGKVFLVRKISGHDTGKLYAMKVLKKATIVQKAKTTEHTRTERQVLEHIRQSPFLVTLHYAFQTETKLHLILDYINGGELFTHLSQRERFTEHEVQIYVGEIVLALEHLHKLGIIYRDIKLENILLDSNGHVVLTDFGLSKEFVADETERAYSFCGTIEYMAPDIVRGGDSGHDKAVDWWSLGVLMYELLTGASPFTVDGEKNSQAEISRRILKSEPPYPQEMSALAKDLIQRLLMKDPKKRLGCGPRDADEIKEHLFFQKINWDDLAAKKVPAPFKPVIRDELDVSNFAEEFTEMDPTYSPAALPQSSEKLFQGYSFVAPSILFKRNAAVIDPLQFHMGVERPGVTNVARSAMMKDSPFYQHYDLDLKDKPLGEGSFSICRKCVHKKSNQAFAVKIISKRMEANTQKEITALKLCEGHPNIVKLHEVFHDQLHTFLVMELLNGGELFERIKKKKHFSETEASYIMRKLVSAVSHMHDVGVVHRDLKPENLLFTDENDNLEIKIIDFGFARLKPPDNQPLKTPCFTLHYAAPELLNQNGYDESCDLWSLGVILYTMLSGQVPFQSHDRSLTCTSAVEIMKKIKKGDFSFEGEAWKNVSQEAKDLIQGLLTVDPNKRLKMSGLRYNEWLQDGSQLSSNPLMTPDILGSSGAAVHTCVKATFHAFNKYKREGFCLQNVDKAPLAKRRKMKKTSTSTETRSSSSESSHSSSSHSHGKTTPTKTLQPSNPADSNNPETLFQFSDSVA
# Chain of human MAP Kinase-Activated Protein Kinase 2 (MAPKAPK2), MAPKAPK2 (gene 9261) (P49137 whole entry, looked up): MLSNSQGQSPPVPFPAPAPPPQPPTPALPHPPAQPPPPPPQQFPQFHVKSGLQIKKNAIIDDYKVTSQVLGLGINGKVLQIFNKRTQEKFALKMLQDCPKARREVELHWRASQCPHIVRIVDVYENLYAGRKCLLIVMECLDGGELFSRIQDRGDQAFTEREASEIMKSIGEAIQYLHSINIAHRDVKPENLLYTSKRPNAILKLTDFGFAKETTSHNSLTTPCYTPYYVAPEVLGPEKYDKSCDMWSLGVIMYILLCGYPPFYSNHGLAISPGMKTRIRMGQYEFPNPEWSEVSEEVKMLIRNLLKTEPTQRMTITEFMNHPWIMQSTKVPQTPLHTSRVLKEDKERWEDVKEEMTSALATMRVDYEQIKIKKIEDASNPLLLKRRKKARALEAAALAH
smiles,measurement,setting,value
CCCCCCCCCCCCCCC,outcome,[1],inactive
CCCCC(CC)C(=O)O (stereo not drawn),outcome,[2],inactive
CS(=O)(=O)c1ccc([C@@H](CC2CCCC2)C(=O)Nc2cnccn2)cc1Cl,outcome,[3],inactive
same,AC50,[4],8.2 µM (active)
CCCCCCCCCCCCOS(=O)(=O)O,AC50,[5],18.1 µM (active)
same,outcome,[6],inactive
same,AC50,[7],36.7 µM (active)
same,AC50,[8],43 µM (active)
same,AC50,[3],11.8 µM (active)
same,AC50,[9],42.4 µM (active)
CCCCCCCCCCCCCCCCCC[N+](C)(C)Cc1ccccc1,outcome,[2],inactive
Cc1[nH]nc2c1N=C(c1ccccc1Cl)c1cc([N+](=O)[O-])ccc1N2,AC50,[10],25 µM (active)
same,AC50,[5],25 µM (active)
same,AC50,[1],16.2 µM (active)
CCOC(C)=O,AC50,[2],4.98 µM (active)
O=C(c1ccccc1)c1ccccc1,outcome,[4],inactive
O=C1NS(=O)(=O)c2ccccc21,outcome,[9],inactive
CCCCCC(C)OC(=O)COc1ccc(Cl)c2cccnc12 (stereo not drawn),outcome,[4],inactive
